This passage reports outcome results from PubChem BioAssay.

Entries with a potency or affinity are not part of this list. Calls of active or inactive are those of the source.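 Rule for the calls: active = a fitted half-maximal concentration no higher than twice the top valid tested dose, with signal falling as cells die; inconclusive = flat curve between -70% and -30%, or poor fit; inactive = the rest, including signal rising instead of falling.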

The nature of the test: viability loss in HeLa cells – cell-based, ATP luminescence, cherry-pick samples, cytotoxicity control, dose response (AID 687004). As to conditions: ATP luminescence (CellTiter-Glo), 48 h; series mostly up to 26 µM. (In general: ATP-based viability assays read luminescence as a measure of living cells.)
On to `CCC(C(=O)Nc1c(C)cc(C)cc1C)N1CCCCCC1` (configuration not stated), for which the call was inactive. The result for `C[C@H]1CN([C@@H](C)CO)C(=O)Cc2cc(NC(=O)Nc3ccccc3)ccc2O[C@@H]1CN(C)C(=O)Nc1ccc2c(c1)OCO2` reads “inactive”; that for `Cc1ccc(S(=O)(=O)Nc2ccc3c(c2)C(=O)N([C@@H](C)CO)C[C@@H](C)[C@@H](CN(C)S(=O)(=O)c2ccc(Cl)cc2)OCCCC[C@H](C)O3)cc1`, “inactive”. The result for `CNC(=O)C[C@H]1CC[C@H]2[C@H](COc3ccc(NC(=O)Nc4ccccc4)cc3C(=O)N2C)O1` reads “inactive”; that for `O=C(Nc1cccc(F)c1)N[C@H]1CC[C@@H](CCNS(=O)(=O)c2cccc(Cl)c2)O[C@@H]1CO`, “inactive”.

Take `COc1ccc(S(=O)(=O)Nc2ccc3c(c2)C(=O)N([C@H](C)CO)C[C@@H](C)[C@@H](CN(C)C(=O)Nc2ccccc2)O3)cc1`: the result was inactive. `C[C@@H]1CN([C@H](C)CO)C(=O)c2cccc(NC(=O)C3CC3)c2O[C@H]1CN(C)Cc1ccc(C(=O)O)cc1`: the outcome was inactive.
